Each structure is given as a SMILES string. Out of some 360,000 compounds screened, about 1,300 (0.36%) were called active. Cut-off read from the data, not from the text of the source: active = inhibition above about 35% (passing the limit was not always enough); inactive = the rest. What follows is part of a selection rich in actives, with near analogues and random picks from the rest.

In the assay the target is Polyadenylate-binding protein 1 (Homo sapiens) (UniProt P11940). Briefly: PAM2 peptide displacement from PABP1 MLLE – biochemical, fluorescence polarization, FITC-PAM2, GST-MLLE, primary screen (AID 588489).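 Note: plate controls were DMSO wells with GST-MLLE for no effect and wells lacking GST-MLLE protein for full effect.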 As to conditions: at 20 µM, stronger effect = higher value.
Polyadenylate-binding protein 1 (Homo sapiens), sequence (P11940 whole entry, looked up): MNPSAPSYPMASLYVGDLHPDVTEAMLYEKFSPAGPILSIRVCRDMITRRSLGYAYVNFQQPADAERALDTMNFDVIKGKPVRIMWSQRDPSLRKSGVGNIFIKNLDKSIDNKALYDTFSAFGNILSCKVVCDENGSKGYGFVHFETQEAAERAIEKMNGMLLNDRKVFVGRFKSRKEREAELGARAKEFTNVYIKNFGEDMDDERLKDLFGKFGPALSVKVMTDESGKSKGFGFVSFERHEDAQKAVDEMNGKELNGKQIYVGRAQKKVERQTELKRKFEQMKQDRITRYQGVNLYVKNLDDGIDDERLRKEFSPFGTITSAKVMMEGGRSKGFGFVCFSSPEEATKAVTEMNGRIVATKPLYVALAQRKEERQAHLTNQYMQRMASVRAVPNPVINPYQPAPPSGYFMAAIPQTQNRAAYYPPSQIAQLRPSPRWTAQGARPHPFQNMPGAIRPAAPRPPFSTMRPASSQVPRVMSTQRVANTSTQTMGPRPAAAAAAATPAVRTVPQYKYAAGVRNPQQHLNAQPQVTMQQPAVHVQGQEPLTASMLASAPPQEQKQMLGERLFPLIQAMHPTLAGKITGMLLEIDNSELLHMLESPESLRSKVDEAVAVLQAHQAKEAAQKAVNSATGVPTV
As to `COc1ccc(C(C#N)Nc2ccc(C)cc2)cc1` (stereo not drawn), the inhibition was -0.36% (inactive).

In the case of `CC(C)CNC(=O)C1(C)CCCN1C(=O)CSc1ccccc1` (stereo not drawn), the inhibition was 10.8% (inactive).

With `Cc1cc(-c2csc(N)n2)c(C)n1-c1ccccc1`, the inhibition is -12.2% (inactive).

In the case of `CN(C(=O)CN1C(=O)S/C(=C\c2ccccc2F)C1=O)C1CCS(=O)(=O)C1` (stereo not drawn), the inhibition was 34% (inactive).

As to `O=c1[nH]c(=O)c2nc3ccccc3nc2[nH]1`, the inhibition was 53.2% (active).

Regarding `CCOC(=O)c1c(NC(=O)C2(C)Cc3ccccc3C(=O)O2)sc2c1CCCC2` (stereo not drawn), the inhibition is 38.6% (active).

As to `COc1ccc(/C=N/Nc2ncnc3sc4c(c23)CCCC4)cc1O`, the inhibition is -12.9% (inactive).

Consider `CCC(=O)NNc1cc(=O)c2c(=O)n(C)c(=O)n(C)c2[nH]1`, for which the inhibition was -6.2% (inactive).

As for `O=C1CCCC(O)=C1N=Nc1ccc(S(=O)(=O)N2CCOCC2)cc1`, the inhibition was 8.62% (inactive).

For `Cc1csc(NC(=S)Nc2cccc(Cl)c2)n1`, the inhibition is 35.5% (active).

Turning to `O=C(Nc1ccccc1)c1ccccc1Br`, the inhibition is -11.2% (inactive).

Regarding `O=C(NCc1cc(F)cc(C(F)(F)F)c1)C1CCC(=O)N(C2CCCC2)C1` (stereo not drawn), the inhibition was 2.19% (inactive).

Regarding `Cc1sc2ncn(CC(=O)NCCCC(=O)NCc3ccc(F)cc3)c(=O)c2c1C`, the inhibition is -10.9% (inactive).

As to `COc1ccc(S(=O)(=O)N2CCSCC2)cc1`, the inhibition was 2.01% (inactive).

Consider `CCOC(=O)c1c(NC(=O)C2CCN(S(=O)(=O)c3ccc(Cl)cc3)CC2)sc2c1CCCC2`, for which the inhibition is 1.94% (inactive).

With `C=CCNC(=S)NNC(=O)c1ccc(Br)o1`, the inhibition is -45.2% (inactive).

Turning to `CN1OC[C@@H]2CN(S(=O)(=O)c3cccc(C(F)(F)F)c3)[C@H](c3ccc(-c4cc5ccccc5o4)cc3)C[C@@H]21`, the inhibition was -4.18% (inactive).

Turning to `O=S(=O)(NCc1ccccn1)c1ccc(Br)s1`, the inhibition is -6.68% (inactive).

Regarding `CCc1c(Nc2ccccc2C)nc(N)[nH]c1=O`, the inhibition was -2.64% (inactive).

`CC(=O)c1cnc(SCCN2C(=O)c3ccccc3C2=O)nc1C`: the inhibition was 4.46% (inactive).

On to `CC(Sc1ccc(S(=O)(=O)N2CCN(C)CC2)cn1)C(=O)NC1CCCC(C)C1C` (stereo not drawn), for which the inhibition is -9.12% (inactive).

`COC(=O)N/N=C/c1c[n+]([O-])c2ccccc2[n+]1[O-]`: the inhibition was 41.1% (active).

As to `Cc1cc(NC(=O)c2cc3ccccc3o2)no1`, the inhibition was 16% (inactive).

On to `COCCNC(=O)CSc1nc(N)c(NC(=O)c2ccco2)c(=O)[nH]1`, for which the inhibition is -1% (inactive).

On to `CC(=O)Nc1ccc(SCC(=O)Nc2ccccc2Oc2ccccc2)cc1`, for which the inhibition was 38.1% (active).

Regarding `COc1ccc(-c2nc(CS(=O)CC(=O)NCc3ccccn3)c(C)o2)cc1` (stereo not drawn), the inhibition was 61.9% (active).

Regarding `Fc1ccccc1CNC(=S)Nc1ccc(Cl)cc1`, the inhibition was -18.2% (inactive).

As for `CCOc1ccccc1N1C(=O)CC(Sc2nccc(C)n2)C1=O` (stereo not drawn), the inhibition is 20.7% (inactive).

Take `Cc1cc([N+](=O)[O-])c(N2CCC[C@@H]2C(=O)O)c([N+](=O)[O-])c1`: the inhibition was 11.4% (inactive).

Take `CC(CC(=O)N1CCN(S(=O)(=O)c2ccccc2)CC1)n1cncn1` (stereo not drawn): the inhibition was 21.2% (inactive).

For `Cn1nnc(NC(=S)NC(=O)c2ccccc2)n1`, the inhibition was 26.2% (inactive).

On to `CCOC(=O)Cc1cc(=O)[nH]c(/N=C(\N)Nc2ccc(OC)cc2)n1`, for which the inhibition is 3.52% (inactive).

Regarding `O=C(CSc1nnnn1-c1ccccc1)NCc1ccco1`, the inhibition was -13.1% (inactive).

With `O=C1CCCC(O)=C1N=Nc1ccc2ncsc2c1`, the inhibition was 45.2% (active).

`COC(=O)N/N=C/c1ccc(-c2ccc(Cl)c(Cl)c2)o1`: the inhibition is 15.1% (inactive).

On to `CC1COc2ccccc2N1C(=O)c1ccc(F)cc1` (stereo not drawn), for which the inhibition was -13.6% (inactive).

For the molecule `CC1=C(C(=O)Nc2ccc(Cl)cc2)C(c2ccco2)NC(=O)N1` (stereo not drawn), the inhibition was -4.08% (inactive).

As to `CCCCNC(=O)C1(c2ccc(OC)cc2)CCOCC1`, the inhibition was -4.07% (inactive).

Regarding `COCCCNC(=O)Cc1ccc(-n2c(C)nc3cccnc32)cc1`, the inhibition was 18.3% (inactive).

On to `COc1cc(C(=S)N2CCOCC2)ccc1O`, for which the inhibition was 38.4% (active).

In the case of `O=C(CSc1ccccc1)Nc1cc(Cl)ccc1Oc1ccccc1`, the inhibition is 6.51% (inactive).

On to `COc1ccc(Br)cc1C(=O)Nc1cccc(C)c1C`, for which the inhibition is 21.9% (inactive).

Turning to `NC(=S)c1ccc(C(N)=S)o1`, the inhibition was 37.7% (active).

Turning to `COC(=O)c1ccccc1N=NNc1ccc([N+](=O)[O-])cc1`, the inhibition is 18.6% (inactive).

As to `COc1ccc(C(=O)C[n+]2ccc(N)c(C)c2C)cc1`, the inhibition is -11.1% (inactive).

Regarding `CC1(C(=O)NS(=O)(=O)Cc2cccc(Cl)c2)CCN1C(=O)Cc1ccccc1` (stereo not drawn), the inhibition was -3.36% (inactive).

Consider `O=C(N/N=C/c1ccc(Br)o1)c1cncc(Br)c1`, for which the inhibition is 6.99% (inactive).

On to `CCCCC(=O)NC(c1ccc(OC)c(OC)c1)c1ccc2cccnc2c1O` (stereo not drawn), for which the inhibition was 5.41% (inactive).

As to `CCOc1cc(C(=S)N2CCOCC2)ccc1OS(=O)(=O)c1ccc(Br)cc1`, the inhibition is 8.34% (inactive).

On to `N#Cc1ccc(C2=CC(=O)C[C@H](c3ccc(Cl)cc3)C2)cc1`, for which the inhibition was 6.39% (inactive).

On to `O=C(Cc1ccc(Br)cc1)N1CCN(c2ccccn2)CC1`, for which the inhibition was 61.7% (active).

For the molecule `O=C(O)C1CCCN1c1nc(Cl)ccc1[N+](=O)[O-]` (stereo not drawn), the inhibition was 51.9% (active).

Turning to `CCn1c(CNC(=O)c2ccc(OC)c(OC)c2)nnc1SCC(=O)Nc1ccccc1`, the inhibition was -12% (inactive).

As for `O=C(N/N=C\c1cc(Br)c(Br)o1)C1COc2ccccc2O1` (stereo not drawn), the inhibition is -16.5% (inactive).

Regarding `CS(=O)(=O)N(CC(=O)N/N=C/c1ccccn1)c1ccc(Oc2ccccc2)cc1`, the inhibition was 1.62% (inactive).

For `Cc1nc(N2CCCC2C(=O)O)c2oc3ccccc3c2n1` (stereo not drawn), the inhibition is 2.41% (inactive).

Consider `NS(=O)(=O)c1ccc(CCNC(=O)c2ccc([N+](=O)[O-])cc2[N+](=O)[O-])cc1`, for which the inhibition is 5.05% (inactive).

Regarding `O=C(CN1C(=O)c2ccc([N+](=O)[O-])cc2C1=O)Nc1nnc(C2CC2)s1`, the inhibition is -18.6% (inactive).

With `Cc1cccc(NC(=O)NC(=S)NC(=O)c2ccccc2)c1`, the inhibition is 41.9% (active).

Turning to `C=CCn1c(SCC(=O)NCc2ccccc2)nnc1-c1cc(Br)ccc1O`, the inhibition is -75.9% (inactive).

Turning to `O=C(NC1(C(F)(F)F)N=C2SCCN2C1=O)c1ccco1` (stereo not drawn), the inhibition is 35.9% (inactive).

Turning to `CC(=O)Nc1ccc(S(=O)(=O)N2CCN(c3ccc([N+](=O)[O-])c(NCCN4CCOCC4)c3)CC2)cc1`, the inhibition was -9.63% (inactive).

With `Cn1cnnc1SCc1nnc(-c2ccccc2Br)o1`, the inhibition was -6.49% (inactive).

One may read the inhibition as the relative decrease from the control value, in per cent.

The record behind these values is PubChem BioAssay AID588489 (Sanford-Burnham Center for Chemical Genomics, 2011).
